51 compounds from ChEMBL document CHEMBL3988442, “University of Dundee, Small-Polar-MMV Screening Library” (2021) can be followed below.

The campaign covered roughly 48,000 compounds. About 13,000 (27%) showed an effect of 50% or more. This is one part of the list.

The test system of this assay is Wolbachia pipientis. In words: Anti-Wolbachia Cell-Based Screen. The class given is functional. The arrangement: scale not given: in the data most compounds retested in dose-response had high values. The settings on record: 5 µM.
On to `Cc1c(-c2ccccc2)ncn1CC(c1cccnc1)N1CCOCC1` (stereo unspecified), for which the “Percent Effect” value is on record as 2.3%.

Take `CN(Cc1nnc2ccccn12)C(=O)CCC1CCCC1`: the “Percent Effect” value turned out to be -7.535%.

Consider `CCC(CO)N(Cc1cccnc1)Cc1ccc(-c2ccn[nH]2)s1` (stereo unspecified), for which the “Percent Effect” value amounted to 4.35%.

Regarding `O=C(CCC(=O)N1CCOCC1)NCc1cccnc1-n1cccn1`, the “Percent Effect” value is 4.294%.

On to `O=C(c1ccnc(N2CCOC(C(F)(F)F)C2)c1)N1CCOCC1` (stereo unspecified), for which the “Percent Effect” value worked out at 126.7%.

Take `Cc1ccc(CNCc2cc(Br)c3c(c2)OCO3)cc1`: the “Percent Effect” value is given as -32.56%.

Consider `Cc1cc(CN2CCCC2c2noc(C)n2)no1` (stereo unspecified), for which the “Percent Effect” value was -4.781%.

As to `CCN(CC)S(=O)(=O)NCc1ccc(-c2ccc(C(N)=O)c(C)n2)cc1`, the “Percent Effect” value turned out to be 82.68%.

With `CCCS(=O)(=O)N1Cc2nccn2CC(Cn2cncn2)C1` (stereo unspecified), the “Percent Effect” value came out at 104.9%.

Turning to `COCCN1C(=O)CC(c2cccnc2)C12CCN(C)CC2` (stereo unspecified), the “Percent Effect” value stood at 113.4%.

As for `CCc1nc(CNC(=O)c2ccc(C(C)N3CCCCC3)o2)cc(=O)[nH]1` (stereo unspecified), the “Percent Effect” value stood at -0.08952%.

As for `N#Cc1ccc(Cl)cc1N1CCC(OC2CCOCC2)CC1`, the “Percent Effect” value is 1.592%.

With `Cc1nc(CN2C(=O)COC3(CCN(Cc4nccs4)CC3)C2C)cs1.O=C(O)C(F)(F)F` (stereo unspecified), the “Percent Effect” value was -7.401%.

For the compound `CSc1ccc(CNCCS(=O)(=O)N2CCOCC2)cc1`, the “Percent Effect” value is -30.29%.

Consider `COc1ccc(-c2csc(-c3cccc(C(=O)O)c3)n2)cc1OC`, for which the “Percent Effect” value worked out at -12.11%.

With `COc1ccc2c(c1)c(-c1nc(N(C)C)ncc1CN)cn2C`, the “Percent Effect” value is recorded as 69.63%.

Regarding `Cc1csc(CCNC(=O)C2CCN(CC(N)=O)CC2)n1`, the “Percent Effect” value is -1.435%.

On to `Cc1nonc1C1CCCN1C(=O)c1cc2n(n1)CCCN(C(C)C)C2` (stereo unspecified), for which the “Percent Effect” value is recorded as 4.032%.

With `CCc1nnsc1C(=O)N1CCCN(Cc2cnn(CC)c2)CC1`, the “Percent Effect” value came out at -1.096%.

Take `CCN(CCc1nc2cc(C)ccc2[nH]1)C(=O)[C@@H](N)CCSC`: the “Percent Effect” value is reported as 1.745%.

Consider `O=C(CCN1CCNCC1)N1CCC2(CC1)c1ccccc1CC2O` (stereo unspecified), for which the “Percent Effect” value is 4.718%.

In the case of `O=C(CN(Cc1cccs1)C1CCS(=O)(=O)C1)NCCc1cccs1` (stereo unspecified), the “Percent Effect” value is reported as 4.084%.

`COC(=O)CCCC(=O)N(C)CC1Cc2ccccc2CN1C` (stereo unspecified): the “Percent Effect” value was -6.642%.

For `CCn1ccnc1CN1CCCN(CC2CC2)C(C(C)C)C1` (stereo unspecified), the “Percent Effect” value was -2.193%.

As for `Cc1noc(C)c1CNC(=O)N1CCC(C(O)c2ccccc2)CC1` (stereo unspecified), the “Percent Effect” value is given as -2.263%.

With `CC(C)COC(C)C(=O)NCc1ccc(Cn2ccnc2)cc1` (stereo unspecified), the “Percent Effect” value is 0.5486%.

Regarding `COc1ccc2c(c1)CCCN2C(=O)CN1CCOC(C)C1` (stereo unspecified), the “Percent Effect” value is listed as -7.941%.

For the compound `CCn1nccc1CN(C)c1[nH]cnc2nc(C)nc1-2`, the “Percent Effect” value stood at 80.56%.

`COCc1cccc(NC(C(N)=O)c2ccc(Br)cc2)c1` (stereo unspecified): the “Percent Effect” value is 31.5%.

Regarding `CC(C)[C@H](NS(C)(=O)=O)C(=O)NCc1cc(-c2ccccc2)n[nH]1`, the “Percent Effect” value amounted to 101.1%.

For `Cc1nn(CC(=O)N2CCCN(c3cccnn3)CC2)c(C)c1Cl`, the “Percent Effect” value is listed as 1.564%.

Take `CCN1C(=O)CCC12CCCN(Cc1ccc(F)cc1)CC2.O=C(O)C(F)(F)F` (stereo unspecified): the “Percent Effect” value came out at 86.81%.

On to `Cc1cc(F)cc(S(=O)(=O)Nc2noc(C)n2)c1`, for which the “Percent Effect” value was -6.165%.

Regarding `COCC(=O)N[C@H](C)c1onc(-c2ccc(F)cc2)c1C(=O)O`, the “Percent Effect” value was -10.17%.

With `C=Cn1ncc(CN2C[C@@H]3CCCN3C[C@@H]2Cc2ccccc2)c1C`, the “Percent Effect” value is -5.258%.

As to `CS(=O)(=O)NCCNC(=O)C1(c2cccc(Cl)c2)CC1`, the “Percent Effect” value is on record as 8.855%.

With `CCc1ccc(CNC(=O)Nc2cc(C)on2)s1`, the “Percent Effect” value is reported as -14.37%.

On to `COc1cc2ncn(CC(=O)NCCCN(C)C)c(=O)c2cc1OC`, for which the “Percent Effect” value was 7.86%.

With `CCOCCCNC(=O)C1(C)CCC(=O)N1Cc1ccccc1F` (stereo unspecified), the “Percent Effect” value is 119.7%.

Regarding `COc1ccc(F)c(CN2CCC3(CCC(=O)N(CC(N)=O)C3)CC2)c1`, the “Percent Effect” value was found to be 10.55%.

`Cn1ccnc1-c1noc(NCc2ccc(Br)cc2)n1`: the “Percent Effect” value stood at 0.2508%.

Regarding `CCOC[C@H]1CC[C@H]2[C@H](CCN2C(=O)c2cnccn2)O1`, the “Percent Effect” value is reported as 103.2%.

Consider `FC(F)C(F)(F)COCc1ncnn1-c1ccc2c(c1)OCO2`, for which the “Percent Effect” value is reported as -0.1872%.

Consider `CC(C)C(C)(C#N)NC(=O)Cn1cc(I)cn1` (stereo unspecified), for which the “Percent Effect” value is 3.38%.

`CC(C)N1CCc2onc(Cn3cccn3)c2C1`: the “Percent Effect” value is -7.292%.

Consider `CCC(C)NC(=O)Cn1ncc2c1c(C)nn2CC` (stereo unspecified), for which the “Percent Effect” value is on record as 78.16%.

Consider `CC(=O)N(C)Cc1ncn2c1CN(C(=O)C1CCCO1)CCC2` (stereo unspecified), for which the “Percent Effect” value was found to be 106.4%.

`COC(=O)c1cccc(CNC(=O)CC(F)(F)F)c1`: the “Percent Effect” value is reported as -8.665%.

In the case of `Cn1nc2c(cc1=O)CN(CC(=O)Nc1nncs1)CC2`, the “Percent Effect” value was -9.972%.

Take `COc1cc(N2CC[C@@H]3O[C@@H](c4ccncn4)C[C@H]3C2)ncn1`: the “Percent Effect” value came to -28.63%.

Take `Cn1c(Cn2ccnc2)nnc1C1CCN(C(=O)C2(C)CC2)CC1`: the “Percent Effect” value is 6.343%.
